The results in this text go back to PubChem BioAssay AID652104 (National Center for Advancing Translational Sciences (NCATS), 2013).

About 7,200 (1.8%) of roughly 410,000 compounds were called active. Another 7% or so got no clear call; they are omitted. The sample as a whole holds a higher share of actives than the screen did. Unmarked numbers belong to inactive results. Calls come from the whole dose curve; as a rule, active = well fitted activation curve with a large enough effect; inconclusive = small, poorly fitted or top-dose-only effect, or another doubt; inactive = no such curve, though single readings can be large or run the other way.
Potency is the fitted concentration of half-maximal effect.

This assay can be described thus: qHTS of TDP-43 Inhibitors. For growth rescue (activation): % of control where 0% means no effect. Note: nearly all actives have a fitted effect of over 50% in size. The settings on record: TDP-43 expressing yeast growth rescue, BacTiter-Glo, 24 h; series mostly up to 46.1 µM; growth rescue (activation): at the top concentration. A digest of the protocol:
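Growth rescue of TDP-43-toxic yeast measured as ATP luminescence (BacTiter-Glo). Cells grown to mid-log in raffinose, induced in galactose at OD600=0.02, exposed to compound 24 hr at 30 deg C.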
A general note: In qHTS, concentration-response curves come from the screen itself.
Regarding `COc1ccc(CCNC(=O)c2nn(C)c3c2CSc2ccccc2-3)cc1OC`, the Potency was 11.2 µM (active). On to `Cc1cccc(NS(=O)(=O)c2ccc([N+](=O)[O-])cc2)n1`, for which the “growth rescue (activation)” value is -5.16%. On the same count and under the same terms, next, `Cc1nn(-c2ccc(N3CCCCC3)nn2)c(C)c1CCC(=O)NCc1ccccc1F`: -10.4%; `CCN(Cc1ccccc1)Cc1c(O)ccc2c(=O)c(-c3ccc(Cl)cc3Cl)coc12`: -19.7%.

Take `CC(C)C1Cc2[nH][nH]c(=O)c2C(c2ccc(Cl)cc2)O1` (stereo not drawn): the Potency was 20 µM (active).

On to `Brc1ccc(Nc2c3c(nc4ncnn24)CCC3)cc1`, for which the Potency was 12.6 µM (active). In the case of `CC(C)c1ccc(NC(=O)c2ccc3c(O)c(S(=O)(=O)c4ccccc4)c(=O)[nH]c3c2)cc1`, the “growth rescue (activation)” value was 19.2%. With `CCOc1ccc(C(=O)NC2CCN(CC(=O)NCc3cccs3)CC2)cc1`, the “growth rescue (activation)” value was -6.15%. For the compound `CCCc1cc(-c2n[nH]c(=S)n2CC)c2ccccc2n1`, the “growth rescue (activation)” value was 6.52%.

For the compound `COCCCNC(=S)N1CCN(c2nc(-c3cccc(OC)c3)cs2)CC1`, the Potency was 14.1 µM (active). With `COc1ccc(OC)c(CCNC(=O)c2nn(C)c3c2CS(=O)(=O)c2ccccc2-3)c1`, the “growth rescue (activation)” value is 17.4%. Same read-out and setting: the value for `CC(=O)Nc1cnc(-c2ccc(O)cc2C)cn1` was 21.2%. Turning to `O=C(OCC(=O)N1CCOCC1)c1ccc(N2CCOCC2)c([N+](=O)[O-])c1`, the growth rescue (activation) is 7.7% [at 9.22 µM]. As for `Brc1ccc2c(c1)NC(c1cccnc1)=NC(c1ccccc1)=N2`, the Potency was 35.5 µM (active).

Consider `CCCN(CCC)CCNC(=O)Cn1cnc2sc(C)c(S(=O)(=O)N3CCC(C)CC3)c2c1=O`, for which the “growth rescue (activation)” value is 8.27%. The same measure, in the same setting: next, `CCOc1ccccc1C(=O)NC1(C(F)(F)F)C(=O)Nc2c1c(=O)[nH]c(=O)n2-c1ccc(F)cc1` (stereo not drawn): 1.7%. For `COc1cc(NC(=O)c2cc([N+](=O)[O-])ccc2Br)ccc1NC(=O)c1ccco1`, the Potency is 10 µM (active). Turning to `Cc1cccc(OCC(=O)N(Cc2ccc(C(C)C)cc2)Cc2ccco2)c1C`, the “growth rescue (activation)” value was -2.83%.

As for `COc1ccccc1-c1nnc(NC(=O)c2ccc3ncsc3c2)o1`, the Potency was 11.2 µM (active). With `Cc1c(Cl)cccc1NC(=O)C1CCCN(c2ncnc3onc(C)c23)C1` (stereo not drawn), the “growth rescue (activation)” value was 7.94%. Turning to `COc1ccc(C2CC(=O)Nc3c2c(=O)nc2c(C)cccn32)cc1OC` (stereo not drawn), the growth rescue (activation) is 25.6% [at 9.22 µM]. Still for that read-out and setting: next, `Cc1nc2ccc(NC(=O)N3CCC(c4ccccc4)C3)cc2nc1C` (stereo not drawn): 1.58%; `COc1ccc(S(=O)(=O)NCC(c2ccc(N(C)C)cc2)N2CCc3ccccc32)cc1OC` (stereo not drawn): -42.7% [at 9.22 µM]. Same read-out and setting: the value for `O=c1cnnc(Nc2ccccc2)[nH]1` was -16.7%. On the same count and under the same terms, the value for `CCCCN(CC)CCCNC(=O)c1nn(C)c2c1CSc1ccccc1-2` was 10.8%. With `CC(C)OCCCn1c(SCC(=O)c2ccccc2)nc2c(sc3ccccc32)c1=O`, the “growth rescue (activation)” value was 22.8%. The same measure, in the same setting: the value for `CC(O)(c1cccc(F)c1)c1nc(-c2ccc3c(c2)OCO3)cs1` (stereo not drawn) was -55.4%.

For `Cc1cc2c(cc3c(SCc4cccc(Cl)c4)nnc(C)n32)o1`, the Potency is 20 µM (active).

For the compound `C=CCSc1nnc(Cn2c(=O)sc3ccccc32)n1C`, the “growth rescue (activation)” value is 9.94%. In the case of `CN(C(=O)c1ccccc1)c1nccnc1C#N`, the “growth rescue (activation)” value is -6.6%.

Regarding `Cc1cccc(-n2c(SCC(N)=O)nc3c(oc4ccccc43)c2=O)c1`, the “growth rescue (activation)” value was 26.1%.

With `O=C(c1ccc(Cl)nc1)N1CCN(S(=O)(=O)c2ccc3c(c2)OCCO3)CC1`, the “growth rescue (activation)” value was 5.83%. Turning to `Cc1ccc(-c2nnc(SCC(=O)N/N=C/c3cccs3)n2-c2ccc(C)cc2)cc1`, the Potency was 22.4 µM (active). With `Cc1cccc(C(=O)Nc2ccc(-c3nc4ncccc4o3)cc2C)c1`, the “growth rescue (activation)” value was 15.3%. Turning to `CCn1c(=S)[nH]c2sc3c(c2c1=O)CCCCC3`, the “growth rescue (activation)” value was 7.77%. As for `CCOc1ccc(NC(=O)c2cnn(-c3ccccc3)c2-n2cccc2)cc1`, the growth rescue (activation) is -9.72% [at 9.22 µM].

As to `COc1ccc(-c2cc3nc(C)c(CCC(=O)NC(C)CCc4ccco4)c(C)n3n2)c(OC)c1` (stereo not drawn), the Potency is 17.8 µM (active).

For `COc1cc(Nc2nc(-c3ccc(OC)c(OC)c3)nc3ccccc23)cc(OC)c1`, the “growth rescue (activation)” value was 18.5%. In the case of `Cc1ccc(NC(=O)C2CCN(S(=O)(=O)c3cc(-c4noc(C)n4)ccc3C)CC2)c(C)c1`, the “growth rescue (activation)” value is -6.47%. As for `COc1ccc([N+](=O)[O-])cc1NCC(=O)c1ccc(C)cc1`, the “growth rescue (activation)” value was -14.4%. Still for that read-out and setting: the value for `CCOC(=O)c1c(C)[nH]c(CCC(=O)NCCCN2CCN(c3cccc(Cl)c3)CC2)c1C` was 13.5%; that for `COc1ccc(NC(=O)CCCN2C(=O)CCn3nc(-c4cn(C)c5ccccc45)cc32)cc1OC` was 14.9%; that for `CCCCn1c(=S)[nH]c2ncccc2c1=O` was 23.4%. As to `CC(C)(C)OC(=O)N1CCN(C(=O)c2[nH]c(C(F)(F)F)nc2-c2ccccc2)CC1`, the “growth rescue (activation)” value was -9.17%. The same measure, in the same setting: next, `CCOC(=O)CSc1ncc(-c2cccc(Cl)c2)cn1`: -12.5%. In the case of `C=CCn1c(-c2ccccc2OCC)n[nH]c1=S`, the “growth rescue (activation)” value is 4.11%. On to `COc1ccc(-c2nc(S(=O)(=O)c3ccccc3)c(N3CCCCC3)o2)cc1`, for which the “growth rescue (activation)” value was 3.8%. On the same count and under the same terms, next, `COc1ccccc1CNc1nc2ccc(Cl)cc2n2cnnc12`: -9.41%; `O=C(Cn1c(=O)n(Cc2ccccc2)c(=O)c2sc3ccccc3c21)Nc1ccccc1F`: -12.3%. On the same count and under the same terms, next, `O=C(Nc1ccc2nc(SCC(=O)N3CCCc4ccccc43)sc2c1)c1ccc(F)cc1`: 12.4%. With `COCCNC(=O)c1ccc2c(c1)N=C(C)c1cc(C)ccc1S2`, the “growth rescue (activation)” value is 4.19%. Still for that read-out and setting: the value for `CCOC(=O)N1CCN(c2cc(C)c([N+](=O)[O-])cc2F)CC1` was 18.9%. Turning to `Cc1ccccc1NC(=O)CSC(=O)c1ccccc1`, the Potency is 14.1 µM (active). Regarding `CC(C)Oc1c(Br)cc(Br)cc1/C=N/NC(N)=S`, the “growth rescue (activation)” value was 18%.

Take `COC(=O)c1cc2c(N)c(C(=O)c3ccc(Cl)cc3)sc2nc1C(OC)OC`: the “growth rescue (activation)” value is 11.8%. The same measure, in the same setting: the value for `CC(NC(=O)c1cc(Sc2ccc(F)cc2F)nc2ccccc12)c1ccccc1` (stereo not drawn) was 17.5%. Take `CCN(C(=O)Cc1c(C(=O)O)n(CC)c2ccccc12)c1ccccc1C`: the Potency is 25.1 µM (active). On to `Fc1ccc(-c2nc(Nc3cccc(Cl)c3)nc3c2COc2ccccc2-3)cc1`, for which the “growth rescue (activation)” value is 2.51%.
